Screens deposited in PubChem by National Center for Advancing Translational Sciences (NCATS).
ALOX12 inh: blocks human arachidonate 12S-lipoxygenase. Potency, µM (series often up to 108 µM), without a hit: top-dose activity change, negative = inhibition, most hits filed as inhibitors. hit rate 1.1% among 580,000. P18054. purified 12hLO, xylenol orange hydroperoxide absorbance
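Purified human 12hLO (150 nM final) in 25 mM Hepes, 0.01% Triton X-100, pH 7.0 was preincubated 15 min at room temperature with compound. Then 40 uM arachidonic acid was added, 30 min. Hydroperoxide was read by Fe-XO absorbance ratio 573/405 nm.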
GCN5L2 inh: GCN5L2 (KAT2A) acetyltransferase inhibition. Potency, µM (titrated, usually from 58.9 µM), for the others: at the top dose activity change, negative = inhibition, usual class: inhibitors. AID 504327. hit rate 0.21% among 390,000. Q92830. GCN5L2 HAT assay, ThioGlo1 CoA-SH fluorescence
Target sequence (Q92830 whole entry, looked up): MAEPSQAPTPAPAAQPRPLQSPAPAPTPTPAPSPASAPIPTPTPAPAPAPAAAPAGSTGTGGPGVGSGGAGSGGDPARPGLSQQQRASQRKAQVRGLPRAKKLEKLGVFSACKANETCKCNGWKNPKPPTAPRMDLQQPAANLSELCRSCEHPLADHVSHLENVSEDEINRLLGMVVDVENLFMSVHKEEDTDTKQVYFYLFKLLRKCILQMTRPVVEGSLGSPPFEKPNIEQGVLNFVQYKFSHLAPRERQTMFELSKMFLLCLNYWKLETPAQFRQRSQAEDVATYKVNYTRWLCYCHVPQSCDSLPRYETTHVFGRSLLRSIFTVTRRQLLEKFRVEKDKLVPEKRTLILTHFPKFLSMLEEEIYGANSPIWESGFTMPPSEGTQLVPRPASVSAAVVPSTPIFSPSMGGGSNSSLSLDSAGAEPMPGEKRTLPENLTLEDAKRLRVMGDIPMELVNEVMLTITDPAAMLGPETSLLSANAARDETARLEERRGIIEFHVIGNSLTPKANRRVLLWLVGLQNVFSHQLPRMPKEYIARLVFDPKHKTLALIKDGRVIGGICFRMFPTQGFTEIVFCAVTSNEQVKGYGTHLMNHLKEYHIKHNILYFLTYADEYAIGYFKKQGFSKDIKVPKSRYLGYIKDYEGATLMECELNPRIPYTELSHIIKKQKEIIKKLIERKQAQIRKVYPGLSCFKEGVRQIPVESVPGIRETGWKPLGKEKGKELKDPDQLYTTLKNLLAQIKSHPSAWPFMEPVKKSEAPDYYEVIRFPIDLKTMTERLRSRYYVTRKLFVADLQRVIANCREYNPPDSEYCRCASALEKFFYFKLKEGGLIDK
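Compounds, pin-transferred from DMSO stocks, meet 20nM GCN5L2 for 15 min before the reaction begins with H3(1-25) peptide (75uM) and acetyl-CoA (70uM). Thiol-reactive ThioGlo1 reports CoA release over 20 min at room temperature.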
PLK1 PBD block: blocks phosphopeptide binding to human PLK1 polo-box domain; AID 720504; Potency, µM, without a hit: max response, negative = inhibition, hits mostly inhibitors; hit rate 2.8% among 360,000; Plk1 PBD binding of FITC phosphopeptide, fluorescence polarization; also: series mostly up to about 57 µM; nearly all actives have a fitted effect of over 65% in size
VDR inhibitor: inhibitors of human vitamin D receptor; P11473; VDR-SRC2-3 peptide fluorescence polarization, 2 h; Potency, µM, inactives show max response, negative = inhibition, actives largely listed as inhibitors; hit rate 0.93% among 400,000
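Fluorescence polarization assay measuring small-molecule disruption of VDR binding to the coregulator peptide SRC2-3. Compounds were pin-transferred (23 nl) into the reagent mix and incubated 2 h at room temperature before reading.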
An asterisk follows results filed as active; i = inactive; ? = inconclusive; . = not tested or not shown; [ ] = another dose, or the depositor's remark. In the library only some 3% were active in any assay of this set; here they are far more common. Calls follow the shape of the dose curve; as a rule, active = well fitted curve in the direction sought with a large enough effect; inconclusive = small, poorly fitted or top-dose-only effect, or another doubt; inactive = no such curve, though single readings can be large; an effect the other way counts as inactive or inconclusive. % is scaled to controls: 0 for no effect and ±100 for the full control effect; potency is read from the fitted curve at half-maximal effect.

SMILES | ALOX12 inh | GCN5L2 inh | PLK1 PBD block | VDR inhibitor
CCOC(=O)COc1ccc2c(=O)c(-c3ccc(OC)c(OC)c3)coc2c1 | 54.5% | . | . | .
CN(C)S(=O)(=O)Nc1cc(Cl)cc(Cl)c1 | -8.8% | -9.0% | 29.9µM* | 6.9%
CCC(CC)c1nnc(NC(=O)CS(=O)(=O)Cc2ccccc2)s1 | -18.8% | . | ? | 3.0%
O=C(/C=C/c1ccc(F)c(F)c1)c1cc2ccccc2o1 | 8.3% | . | . | .
CCCNC(=O)CSc1nnc(C(=O)Nc2ccccc2)s1 | -1.3% | . | . | .
CCOn1c(=O)c(-c2cccs2)[n+]([O-])c2ccccc21 | 21.4% | 2.0% | ? | 3.6%
O=C(c1ccccc1)N(C(=O)c1ccccc1)c1ccccc1 | -13.0% | . | 5.3% | .
Cc1[nH]c2ccccc2c1/C=N/NC(=S)NCc1ccccc1 | 35.5µM* | -28.8% | -7.9% | 5.9%
CCC(=O)Oc1ccc2c(=O)c(Oc3cccc(OC)c3)c(C(F)(F)F)oc2c1 | -6.5% | . | . | .
NC(=O)c1c(NC(=O)C2CCCO2)sc2c1CCC2 (stereo not drawn) | 10.1% | 1.6% | -4.3% | -6.1%
COc1ccc(CCNCC(=O)Nc2ccccc2C(F)(F)F)cc1 | ? | 0.9% | 26.7µM* | -26.4%
Cc1ccc(S(=O)(=O)CCC(=O)OCC(=O)c2ccc3c(c2)-c2ccccc2C3)cc1 | 14.7% | . | . | .
O=C(CCCN1C(=O)/C(=C/c2ccccc2Cl)SC1=S)NNC(=O)c1ccccc1 | 5.3% | -3.9% | 1.5% | 4.4%
CC1CCCCC1NC(=O)C1(c2ccccc2)CCC1 (stereo not drawn) | 64.8% | . | . | .
Cc1cc(OC(=O)c2c(C)cc(OC(=O)c3c(C)cc(O)cc3O)cc2O)cc(O)c1C(=O)O | 35.5µM* | . | 29.9µM* | ?
O=C(C[C@H]1NC(=O)c2ccccc2NC1=O)NCCc1ccc(O)cc1 | 26.0% | . | . | .
Fc1ccccc1NC(=S)NCCc1ccc(Cl)cc1 | 39.8µM* | -0.1% | -10.2% | -4.9%
O=C(NC[C@H]1O[C@@H](CO)[C@@H](O)[C@H]1N1CCN(c2ccccn2)CC1)Nc1ccc(F)cc1F | 10µM* | . | . | .
COc1ccc(C(=O)NC(=S)N2CCC(C)CC2)cc1Br | ? | 0.3% | -3.5% | -3.3%
CCC(C)NC(=O)Cn1c(-c2ccc(F)cc2)nc(C)cc1=O (stereo not drawn) | 1.3% | . | . | .
CC(/C=C/c1ccccc1F)=N\NC(=O)c1ccc(Cl)cc1 | -4.3% | -5.9% | 5.32µM* | ?
COc1cc(C(=S)N2CCCC2)ccc1O | ? | -3.4% | 26.7µM* | ?
CN1CCN(C(c2ccccn2)c2cc(Cl)c3cccnc3c2O)CC1 (stereo not drawn) | ? | -16.0% | 9.47µM* | 50.1µM*
Cc1ccc(-c2csc3nc[nH]c(=S)c23)cc1C | 28.2µM* | -12.6% | -9.0% | -18.9%
Cc1noc(C)c1-c1cc(-c2ccccc2C(F)(F)F)cn2cncc12 | 7.5%[176 µM] | . | . | .
SMILES | ALOX12 inh | GCN5L2 inh | PLK1 PBD block | VDR inhibitor
Cc1csc(NC(=O)CCc2nc(-c3ccsc3)no2)n1 | -38.3% | . | . | .
CC1=C[C@@H](CNS(=O)(=O)c2ccccc2)[C@H](C(C)C)C[C@H]1CC(=O)NCc1ccc(C#N)cc1 | 35.5µM* | . | . | .
Cc1ccc(NC(=O)C2CCN(C(=O)[C@@H]3Cc4ccccc4CN3)CC2)cc1 | -8.1% | -5.8% | -13.9% | 8.6%
Cc1onc(-c2c(F)cccc2Cl)c1C(=O)Nc1sc2c(c1C(N)=O)CCC2 | ? | -6.6% | -5.7% | 14.2%
CC1=NN(c2ccc(C)cc2C)C(=O)C1C(c1ccccc1)C1C(=O)N(c2ccc(C)cc2C)N=C1C (stereo not drawn) | . | 17.3% | 18.9µM* | ?
Nc1c(Cl)cc(C23CC4CC(CC(C4)C2)C3)cc1Cl | 4.6% | . | . | .
CN(C(=S)NC(=O)C12CC3CC(CC(C3)C1)C2)c1ccc(O)cc1 | ? | -10.1% | 33.6µM* | ?
COC(=O)C1Sc2[nH]c(=O)sc2C(c2ccc(Cl)cc2)C1C(=O)OC (stereo not drawn) | ? | -7.7% | ? | -7.4%
C=CCn1c(C)cc(C(=O)COC(=O)c2ccc(N)c([N+](=O)[O-])c2)c1C | 4.2% | -1.6% | 4.8% | ?
CCOc1ccccc1CNS(=O)(=O)c1ccc2c(c1)oc(=O)n2C | 3.98µM* | -7.6% | 26.7µM* | -6.6%
CCCn1nc(C(=O)Nc2cc(C)ccc2OC)c2ccccc2c1=O | 0.8% | . | . | .
O=C(O)c1cc(O)c2c(c1)[C@@H]([C@H]1c3cc(C(=O)O)cc(O)c3C(=O)c3c(O[C@@H]4O[C@H](CO)[C@@H](O)[C@H](O)[C@H]4O)cccc31)c1cccc(OC3O[C@H](CO)[C@@H](O)[C@H](O)[C@H]3O)c1C2=O (stereo partly drawn) | 50.1µM* | 0.501µM* | 0.844µM* | -29.3%
C=CCN(CC=C)C(=S)NC(=O)c1ccc(OC)cc1 | -16.9% | 0.3% | ? | -3.6%
COc1cc2nc(Nc3ccc(C)c(C)c3)nc(N)c2cc1OC | ? | -8.0% | 1.3% | 4.8%
NC(=O)c1ccc2c(c1)S(=O)(=O)c1ccccc1C2=O | i | -3.9% | -1.0% | -25.5%
CCOc1ccccc1Oc1c(C)oc2cc(OCC(=O)Nc3ccc(O)cc3C)ccc2c1=O | -1.9% | . | . | .
O=C1c2ccccc2C(=O)N1/N=C/c1ccc(O)c(O)c1 | 22.4µM* | -4.4% | ? | -2.2%
C=C1C2=CC(=O)OC(c3ccoc3)[C@]2(C)CCC1[C@]1(C)C=CC(=O)C(C)(C)C1CC(=O)OC (stereo partly drawn) | . | 1.0% | . | 39.8µM*
Cc1ccc(CN2CCCN(CC(=O)N3CCCCC3C)S2(=O)=O)cc1 (stereo not drawn) | -13.2% | . | . | .
CCc1cccc2c(C(=O)CCl)c[nH]c12 | -13.9% | 3.8% | 23.8µM* | 8.6%
CC1(OC(=O)C2CCCC2)C(=O)C=C2C=C(c3ccsc3)N(c3ccccc3)C=C2C1=O (stereo not drawn) | 12.6µM* | 3.2% | -26.8% | -4.0%
COc1ccc(CC(=S)N2CCOCC2)cc1 | ? | 3.0% | 7.52µM* | -15.2%
Cc1nc(SCC(=O)Nc2ccc(Cl)cc2)c(C#N)c2c1CCCC2 | -0.1% | . | . | .
COc1ccc(NC(=O)N2CCN(Cc3ccccc3C)CC2)cc1OC | 13.5% | . | . | .
CCc1ccc(/C=C2/SC(=S)N(CCCC(=O)Nc3ccccc3C(=O)O)C2=O)cc1 | ? | 0.3% | 23.8µM* | ?
SMILES | ALOX12 inh | GCN5L2 inh | PLK1 PBD block | VDR inhibitor
O=C1/C(=C/c2ccc(F)cc2)CCc2ccccc21 | -2.3% | . | . | .
CCc1cc2c(N3CCCCC3)ncnc2s1 | 28.2µM* | -5.1% | -2.8% | 15.4%
COc1cccc(/C=C(/C#N)c2nc3ccccc3[nH]2)c1OC(C)C | -27.6% | . | . | .
Cc1cccc(NC(=O)c2ccc3nc(C)c(C)nc3c2)n1 | -6.4% | . | . | .
CC(C)CCN1CCOc2cc(C(=O)Nc3nccs3)ccc2C1 | 73.5%[176 µM] | . | . | .
COc1ccc(-n2nnc(C(=O)NCc3cccs3)c2N)cc1OC | -10.7% | . | . | .
CCOC(=O)C1CCN(C(=O)CCc2nnc3ccc(NCc4ccco4)nn23)CC1 | 11.5% | ? | -10.9% | -0.6%
COc1ccc2nc(SC3CC(=O)N(c4cccc5ccccc45)C3=O)nc(C)c2c1 (stereo not drawn) | 1.5% | . | . | .
O=C(CCCn1c(=S)[nH]c2ccsc2c1=O)Nc1ccc(F)cc1 | -20.3% | . | -19.9% | .
CN(C)c1ccc(-c2cncnc2Nc2ccc(F)cc2)cc1 | ? | ? | . | 44.7µM*
CC1=C(C)/C(=N\OC(=O)/C=C/c2ccccc2)C=CC1=O | 0.0% | 3.3% | 2.99µM* | ?
O=C(Nc1ccc(F)cc1F)c1cncc(Br)c1 | -14.7% | -0.9% | -2.0% | 12.1%
Cc1ccccc1-c1nc(NC2CCNCC2)c2ccccc2n1 | ? | -1.5% | . | 1.6%
